Laboratory results taken from PubChem BioAssay (NCATS).
Inconclusive results are not listed. Active and inactive are the calls of the source. Unless noted, calls follow the shape of the dose curve; as a rule, active = well fitted curve in the direction sought with a large enough effect; inconclusive = small, poorly fitted or top-dose-only effect, or another doubt; inactive = no such curve, though single readings can be large; an effect the other way counts as inactive or inconclusive.

Assays:
[1] = biological target: Cytochrome P450 3A4 (Homo sapiens) (UniProt P08684); assay: qHTS Assay for Inhibitors and Substrates of Cytochrome P450 3A4 (AID 884); also: nearly all actives have a fitted effect of over 50% in size; also: potency is read from the fitted curve at half-maximal effect; as to activity change, negative = inhibition: % is scaled to controls: 0 for no effect and ±100 for the full control effect
Chain of Cytochrome P450 3A4 (Homo sapiens) (P08684 whole entry, looked up): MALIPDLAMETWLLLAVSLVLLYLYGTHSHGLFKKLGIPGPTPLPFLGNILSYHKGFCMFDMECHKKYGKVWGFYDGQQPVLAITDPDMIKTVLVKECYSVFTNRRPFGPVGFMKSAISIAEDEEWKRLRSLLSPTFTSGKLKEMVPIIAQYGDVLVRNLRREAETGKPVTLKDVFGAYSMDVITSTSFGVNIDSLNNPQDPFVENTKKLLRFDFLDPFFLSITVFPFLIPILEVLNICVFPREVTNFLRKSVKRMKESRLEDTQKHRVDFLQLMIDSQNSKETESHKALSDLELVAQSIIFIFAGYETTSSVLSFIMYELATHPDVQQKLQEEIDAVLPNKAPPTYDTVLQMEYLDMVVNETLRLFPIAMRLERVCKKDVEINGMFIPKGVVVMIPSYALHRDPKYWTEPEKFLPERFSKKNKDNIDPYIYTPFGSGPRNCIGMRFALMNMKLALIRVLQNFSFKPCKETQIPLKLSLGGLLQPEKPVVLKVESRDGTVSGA
How it was run: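 20 nM human CYP3A4 with 25 uM Luciferin-PPXE (at KM) in 200 mM KPO4, preincubated 10 min with compound; NADPH regeneration started a 60 min RT reaction. Luciferin detected by luminescence, normalized to 57 uM ketoconazole as full inhibition.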

[2] = Confirmation and Secondary Assay for Modulators of Hemoglobin Beta Chain Splicing at IVS2 654 locus (AID 910);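 also: HeLa cells stably carrying EGFP split by mutant beta-globin IVS2-654 intron; per-well total GFP intensity by laser scanning cytometry after 2-day treatment; % of control where 0% means no effect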
How it was run: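 Readout: per-well total peak green fluorescence (488 nm ex, 500–520 nm em) from objects 5–250 µm, reflecting correct splicing of an EGFP-654 reporter. Compounds were applied for 2 days at 37 °C to overnight-plated HeLa EGFP-654 cells; controls were DMSO and 500 nM IVS2-654 PNA.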

[3] = Confirmation and Secondary Assay for Modulators of Hemoglobin Beta Chain Splicing at IVS2 705 locus (AID 930);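 also: HeLa cells stably expressing the EGFP-705 splicing reporter; GFP fluorescence per well restored by corrected splicing of the IVS2-705 intron in EGFP; % of control where 0% means no effect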
How it was run: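 Assay measures total GFP intensity per well in HeLa EGFP-705 cells after 2 days with compound; mis-splicing normally truncates EGFP, so fluorescence indicates corrected splicing.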

[4] = qHTS Assay for Lipid Storage Modulators (AID 1519; calls by dose curve; as to activity change, negative = inhibition: % is scaled to controls: 0 for no effect and ±100 for the full control effect); conditions: Drosophila S3 cells, BODIPY lipid droplet/cell ratio, laser cytometry, cells loaded with oleic acid; for activity change, negative = inhibition: at 57.5 µM (top of the series)
How it was run: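 Cells seeded at 5,000 per well were treated with compounds over a concentration series and loaded with oleic acid (400 uM, as added). Lipid droplet fluorescence (488 nm excitation, 500-530 nm channel) was read by laser-scanning cytometry and normalized to 20 uM Triacsin C.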

[5] = biological target: Cytochrome P450 3A4 (Homo sapiens) (UniProt P08684); assay: qHTS Assay for Activators of Cytochrome P450 3A4 (AID 885); also: nearly all actives have a fitted effect of over 65% in size
How it was run: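 Human CYP3A4 (20 nM) with Luciferin-PPXE at 25 uM (its KM) in 200 mM KPO4; 10 min compound preincubation, then NADPH regeneration and 60 min reaction at RT. Luciferin read by luminescence; normalized to 57 uM ketoconazole full inhibition.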

[6] = measured here: cell count channel max response
[7] = measured here: lipid channel max response

Row | SMILES | Potency [1] | Potency [2] | Potency [3] | activity change, negative = inhibition [4] | max response [4, 6] [%] | max response [4, 7] [%] | Potency [5]
1 | COc1c2ccccc2nc2occc12 | inactive | inactive | inactive | 9.64% (inactive) | 24.3 | 38.1 | 
2 | Oc1cc(O)c2c(c1)OC(c1cc(O)c(O)c(O)c1)C(O)C2 (stereo not drawn) | inactive | inactive | inactive | 12.8% (inactive) | 12.7 | 24.8 | 
3 | COc1ccccc1-c1cc(=O)c2cccc(OC)c2o1 | 20 µM (active) | inactive | inactive | 6.98% (inactive) | 13.5 | 23.2 | inactive
4 | O=c1[nH]c(=O)n(C2CC(O)C(CO)O2)cc1F (stereo not drawn) | inactive | inactive | inactive | 3.4% (inactive) | 3.49 | 8.27 | 
5 | CC(C)C(C)/C=C/C(C)C1CCC2C3=CC=C4CC(O)CCC4(C)C3CCC21C (stereo not drawn) | inactive | inactive | inactive | 4.22% (inactive) | 8.27 | 15.2 | 
6 | CCCCCCCCCCCCCCC(C(=O)O)C(O)(CC(=O)OC)C(=O)O (stereo not drawn) | inactive | inactive | inactive | 5.93% (inactive) | 16.5 | 25.2 | 
7 | CC(=O)OC1CC2C(C)(C)C(=O)C3OC3[C@]2(C)C2CC[C@@]3(C)C(c4ccoc4)OC(=O)C4OC43[C@]12C (stereo partly drawn) | inactive | inactive | inactive | -0.845% (inactive) | -15.4 | -5.43 | 
8 | CC(CCC(=O)O)C1CCC2C3CC[C@H]4CC(O)CC[C@@]4(C)C3C=C[C@]12C (stereo partly drawn) | inactive | inactive | inactive | 5.52% (inactive) | 9.1 | 18.3 | 
9 | COC(=O)c1cc(=O)c(O)c2c(O)c(O)ccc2c1 | inactive | inactive | inactive | -1% (inactive) | -7.53 | -9.52 | 
10 | COC(=O)/C=C/C(C)=C/C=C/C(C)=C/C=C/C=C(C)/C=C/C=C(C)/C=C/C(=O)O | inactive | inactive | inactive | 5.02% (inactive) | 17.2 | 24.2 | 
11 | CC(CC(O)C1OC1(C)C)C1CCC2(C)C3=CCC4C(C)(C)C(=O)CCC4(C)C3CC[C@@]12C (stereo partly drawn) | inactive | inactive | inactive | 3.08% (inactive) | 2.59 | 11 | 
12 | CC1O[C@@H](O[C@H]2C(Oc3cc(O)c4c(=O)cc(-c5ccc(O)cc5)oc4c3)OC(CO)C(O)C2O)C(O)C(O)C1O (stereo partly drawn) | inactive | inactive | inactive | 4.65% (inactive) | 16.6 | 23.3 | 
13 | CCC(=O)OC1C2CC3=C4CC(=O)OC(c5ccoc5)[C@]4(C)CCC3[C@@](C)(C2=O)C(CC(=O)OC)C1(C)C (stereo partly drawn) | inactive | inactive | inactive | -15.8% (inactive) | -7.4 | -17 | 
14 | CC(C)CCCC(C)C1CCC2C3CC=C4CC(=O)CC[C@@]4(C)C3CC[C@@]12C (stereo partly drawn) | inactive | inactive | inactive | 3.79% (inactive) | 3.76 | 6.47 | 
15 | C/C(=C\CO)CCC(C)CCCC(C)CCCC(C)C (stereo not drawn) | inactive | inactive | inactive | 6.09% (inactive) | 8.07 | 14.9 | 
16 | CC12CCCC(O)(C1)C1CC(C)(C)C1CC2 (stereo not drawn) | inactive | inactive | inactive | 4.18% (inactive) | -0.674 | 2.69 | 
17 | CC(=O)OC1CC2C(C)(C)C(=O)CC[C@]2(C)C2CC[C@@]3(C)C(c4ccoc4)OC(=O)C4OC43[C@]12C (stereo partly drawn) | 3.98 µM (active) | inactive | inactive | 5.91% (inactive) | 22.7 | 27.2 | 
18 | CC(=O)OC1CC[C@]2(C)C(CC[C@@]3(C)C2C(=O)C=C2C4C(C)C(C)CC[C@@]4(C(=O)O)CCC23C)C1(C)C (stereo partly drawn) | 25.1 µM (active) | inactive | inactive | 0.887% (inactive) | 18.2 | 20.8 | inactive
19 | C=CCCCCCCCCCCCC(O)CC(O)CO (stereo not drawn) (tested in a mixture with another compound) | inactive | inactive | inactive | 11.1% (inactive) | 1.75 | 15.4 | 
20 | CC(C)=CC1C(CO)C1(C)C (stereo not drawn) | inactive | inactive | inactive | 4.52% (inactive) | 11.9 | 18.1 | 
21 | O=c1oc2ccccc2cc1O | inactive | inactive | inactive | 6.16% (inactive) | 4.09 | 13.1 | 
22 | C=CCCCCCCCCCCCc1ccco1 | inactive | inactive | inactive | 3.13% (inactive) | 16.1 | 21.7 | 
23 | COC(=O)C(C)c1ccc(C(=O)c2cccs2)cc1 (stereo not drawn) | inactive | inactive | inactive | 9.81% (inactive) | -1.55 | 12.4 | 
24 | COc1ccc(/C=C/C(=O)c2ccc(O)cc2O)cc1 | 2.51 µM (active) | inactive | inactive | 5.71% (inactive) | 11.7 | 19.5 | 
25 | C/C=C(/C)C(=O)OC1C(OC(C)=O)[C@@]2(CO)C(O)C[C@@]3(C)C(=CCC4[C@@]5(C)CCC(OC6OC(C(=O)O)[C@@H](O[C@@H]7OC(CO)C(O)C(O)C7O)C(O)[C@H]6O[C@@H]6OC(CO)C(O)C(O)C6O)[C@](C)(CO)C5CC[C@@]43C)C2CC1(C)C (stereo partly drawn) | inactive | inactive | inactive | 9.44% (inactive) | 18 | 28.7 | 
26 | Nc1ncnc2c1nc(Cl)n2C1OC(CO)C(O)C1O (stereo not drawn) | inactive | inactive | inactive | 3.24% (inactive) | 5.55 | 12.1 | 
